Reference: PubChem BioAssay (NCATS)
Where “and” joins values, the source holds several entries; their conditions need not be identical. Identical values can stand only once. Results filed as inconclusive are left out. Calls of active or inactive are those of the source. Unless noted, calls follow the shape of the dose curve; as a rule, active = well fitted curve in the direction sought with a large enough effect; inconclusive = small, poorly fitted or top-dose-only effect, or another doubt; inactive = no such curve, though single readings can be large; an effect the other way counts as inactive or inconclusive.

Legend:
[1] = target: Glucocorticoid receptor (Homo sapiens) (UniProt P04150); assay: GR-GFP Redistribution (AID 450;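 active = compounds whose dose series gives a full or clear partial fitted curve of increased nuclear translocation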; also: potency is read from the fitted curve at half-maximal effect); settings: U2OS GR-GFP nuclear translocation, laser cytometry, 2 h
Sequence of Glucocorticoid receptor (Homo sapiens) (P04150 whole entry, looked up, the tested form may be a part): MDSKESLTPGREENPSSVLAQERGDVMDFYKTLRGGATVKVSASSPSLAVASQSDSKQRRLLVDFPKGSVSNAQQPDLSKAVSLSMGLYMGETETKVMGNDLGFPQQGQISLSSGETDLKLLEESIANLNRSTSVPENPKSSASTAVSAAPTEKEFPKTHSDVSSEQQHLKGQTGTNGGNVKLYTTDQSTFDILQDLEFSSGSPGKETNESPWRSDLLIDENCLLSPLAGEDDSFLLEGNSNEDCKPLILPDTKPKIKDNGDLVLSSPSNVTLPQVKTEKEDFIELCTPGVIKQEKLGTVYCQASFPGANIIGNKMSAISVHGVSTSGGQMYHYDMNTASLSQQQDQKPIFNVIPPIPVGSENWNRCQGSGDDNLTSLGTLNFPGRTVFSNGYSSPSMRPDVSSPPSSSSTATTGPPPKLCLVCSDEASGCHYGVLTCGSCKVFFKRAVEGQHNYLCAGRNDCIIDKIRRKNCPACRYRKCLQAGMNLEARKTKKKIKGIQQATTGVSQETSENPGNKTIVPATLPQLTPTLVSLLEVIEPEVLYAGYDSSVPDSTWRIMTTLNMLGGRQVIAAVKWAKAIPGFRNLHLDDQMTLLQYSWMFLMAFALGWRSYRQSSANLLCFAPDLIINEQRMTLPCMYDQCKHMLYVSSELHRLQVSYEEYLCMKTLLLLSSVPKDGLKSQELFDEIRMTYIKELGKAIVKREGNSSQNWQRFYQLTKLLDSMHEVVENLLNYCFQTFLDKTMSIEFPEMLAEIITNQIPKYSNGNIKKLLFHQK
From the text: NIH Molecular Libraries Screening Centers Network [MLSCN]
NIH Chemical Genomics Center [NCGC]
The glucocorticoid receptor (GR) Redistribution assay (BioImage) enables the visualization of GR cytoplasmic to nuclear translocation by the use of a GR-GFP fusion. GR is normally cytosolic, however ligands such as dexamethasone, cause nuclear translocation where the protein binds to response elements and interacts with various co-factors to modulate transcription. Because both functional agonists and antagonists can induce nuclear translocation, this assay can detect ligands regardless of their effects on gene expression. GR-GFP expressing U20S cells were used here. Dexamethasone was the positive control for translocation and data normalization. Detection of nuclear translocation was performed in 1536-well plates using the Acumen laser scanning plate cytometer (TTP LabTech). Validation of this assay and a detailed protocol have been described.
NCGC Assay Protocol Summary:
GR-GFP U2OS cells were maintained in DMEM with Glutamax and high glucose, 1% v/v penicillin-streptomycin, and 0.5 mg/mL Geneticin. […] The plates were read by the Acumen Explorer using a 1 x 8 um scan of the whole well area. PI fluorescence triggered the collection of PI and GFP signals. […] Two subpopulations of nuclei were then defined by peak intensity of GFP fluorescence to obtain translocated and untranslocated objects. […]

[2] = target: Glucocorticoid receptor (Homo sapiens) (UniProt P04150); assay: GR-EFC Redistribution (AID 451; calls by dose curve; also: potency is read from the fitted curve at half-maximal effect); settings: CHO-K1 GR-EFC translocation, beta-gal luminescence, 2 h
Summary of the method: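 Translocation of GR-ED fusion to nuclear EA restores b-gal, read by luminescence after 1 h room-temperature detection. Engineered CHO-K1 biosensor cells, 1,000/well, exposed 2 h at 37 C to titrations up to 46 uM final.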

[3] = target: Mitogen-activated protein kinase 10 (Mus musculus) (UniProt Q61831); assay: JNK3 AlphaScreen Assay (AID 530; active = well fitted curve in either direction with a large enough effect, not every such curve was filed as active;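 also: kinase came from lysate of stimulated human HepG2 cells; signal reports phosphorylation of biotinylated GST-cJun 1-79 at Ser73 with 10 µM ATP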); settings: JNK3 lysate, c-Jun phosphorylation; series mostly up to 57.1 µM
Summary of the method: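 Kinase buffer: 20 mM Tris-HCl pH 7.6, 10 mM MgCl2, 1 mM DTT, 0.1 mM Na3VO4, 0.01% Tween-20; ATP 10 uM. Substrate biotin-GST-cJun(1-79), enzyme from activated HepG2 lysates. Detection by Ser73 phospho-antibody AlphaScreen.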

[4] = target: 3',5'-cyclic-AMP phosphodiesterase 4B (Homo sapiens) (UniProt Q07343); assay: qHTS Assay for Inhibitors of PDE-IV (AID 607; active = well fitted activation curve with a large enough effect in the main read-out, with a control signal flat, not every such curve was filed as active); settings: HEK293 ACTOne CNG channel cells, membrane potential fluorescence; series mostly up to 22.9 µM
Sequence of 3',5'-cyclic-AMP phosphodiesterase 4B (Homo sapiens) (Q07343 whole entry, looked up): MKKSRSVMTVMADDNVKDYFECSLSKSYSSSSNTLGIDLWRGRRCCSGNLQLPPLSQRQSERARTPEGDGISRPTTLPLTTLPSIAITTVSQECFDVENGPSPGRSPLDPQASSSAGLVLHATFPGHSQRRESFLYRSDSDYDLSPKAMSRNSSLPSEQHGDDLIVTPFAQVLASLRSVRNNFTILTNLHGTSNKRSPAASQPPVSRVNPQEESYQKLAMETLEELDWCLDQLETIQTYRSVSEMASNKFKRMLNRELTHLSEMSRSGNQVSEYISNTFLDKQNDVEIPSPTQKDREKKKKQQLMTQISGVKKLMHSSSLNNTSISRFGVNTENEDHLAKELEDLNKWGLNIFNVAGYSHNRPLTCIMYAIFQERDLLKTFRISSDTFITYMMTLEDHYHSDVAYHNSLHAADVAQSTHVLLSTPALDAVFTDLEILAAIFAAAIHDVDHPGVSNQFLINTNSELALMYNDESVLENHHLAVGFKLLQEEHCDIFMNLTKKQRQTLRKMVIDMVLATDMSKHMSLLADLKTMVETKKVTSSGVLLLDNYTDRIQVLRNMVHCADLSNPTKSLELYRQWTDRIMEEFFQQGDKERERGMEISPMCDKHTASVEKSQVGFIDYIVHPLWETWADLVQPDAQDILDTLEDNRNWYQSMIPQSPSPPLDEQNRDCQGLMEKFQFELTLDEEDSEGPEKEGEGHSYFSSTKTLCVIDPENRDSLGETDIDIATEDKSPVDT
Summary of the method: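 Cell-based read-out of cAMP via a modified cyclic nucleotide-gated channel and membrane potential dye (535/590 nm) in HEK293 cells expressing PDE4 endogenously. Compounds tested up to 22.9 uM final; 100 uM RO 20-1724 reference.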

[5] = Cell Viability - N2a (AID 540); settings: N2a mouse neuroblastoma cell viability; series mostly up to 92.2 µM; also: nearly all actives have a fitted effect of over 45% in size
Summary of the method: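 N2a mouse neuroblastoma, 1500 cells/well, 5 hr settle; compound 40 hr, 37 °C; CellTiter-Glo 20 min RT; luminescence; Hill-fit AC50.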

[6] = Cell Viability - NIH 3T3 (AID 541); settings: NIH 3T3 cell viability, qHTS; series mostly up to 92.2 µM;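 also: cells exposed to compound for 40 hours; nearly all actives have a fitted effect of over 25% in size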
Summary of the method: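 qHTS format; 40 hr compound exposure, 37 °C; CellTiter-Glo luminescence (cellular ATP) read-out after 20 min at RT. Decrease in ATP = cytotoxicity; AC50 from standard Hill fit.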

[7] = Cell Viability - HUV-EC-C (AID 542); settings: HUV-EC-C endothelial cell viability, qHTS; series mostly up to 92.2 µM;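 also: cells exposed to compound for 40 hours; nearly all actives have a fitted effect of over 35% in size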
Summary of the method: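 Luminescent ATP read-out (CellTiter-Glo, 20 min room temperature) after 40 hr compound treatment of HUV-EC-C cells at 37 °C. Concentration-response data fitted with the standard Hill equation to give AC50; tamoxifen and doxorubicin served as positive controls.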

[8] = Cell Viability - H-4-II-E (AID 543); settings: H-4-II-E rat hepatoma viability; series mostly up to 92.2 µM;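 also: cells exposed to compound for 40 hours; nearly all actives have a fitted effect of over 35% in size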
Summary of the method: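 qHTS, rat hepatoma H-4-II-E, 1500 cells/well; 40 hr compound exposure, 37 °C; CellTiter-Glo ATP luminescence after 20 min RT; AC50 by standard Hill fit.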

[9] = Cell Viability - SH-SY5Y (AID 544); settings: SH-SY5Y neuroblastoma cell viability; series mostly up to 92.2 µM;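 also: cells exposed to compound for 40 hours; nearly all actives have a fitted effect of over 55% in size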
Summary of the method: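 SH-SY5Y, 1500 cells/well, 5 hr pre-incubation 37 °C; cpd 40 hr 37 °C; CellTiter-Glo 20 min RT; luminescence (ATP) read. qHTS concentration-response, Hill fit → AC50. Tamoxifen, doxorubicin as positive controls.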

[10] = Cell Viability - Renal Proximal Tubule (AID 545); settings: renal proximal tubule cells viability, primary cells of rat origin; series mostly up to 91.7 µM;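 also: cells exposed to compound for 40 hours; nearly all actives have a fitted effect of over 40% in size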
Summary of the method: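 Luminescent ATP signal (CellTiter-Glo) served as the viability read-out after 40 hr compound exposure of freshly isolated rat proximal tubule cells at 37 °C. Concentration-dependent ATP loss was fitted with the Hill equation to give AC50.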

[11] = Cell Viability - Mesenchymal (AID 546); settings: mesenchymal cells viability, qHTS; series mostly up to 91.7 µM;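 also: cells exposed to compound for 40 hours before reading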
Summary of the method: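 CellTiter-Glo luminescence (intracellular ATP, 20 min room temperature) after 40 hr compound exposure at 37 °C of 1000 glomerulus-derived human kidney mesenchymal cells/well; AC50 values obtained by fitting qHTS concentration-response data to the Hill equation.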

[12] = Cellular Toxicity (caspase-3) HepG2 (AID 654); settings: HepG2 caspase-3 activation, luminescence, 0% = DMSO only, 100% = tamoxifen; series mostly up to 92.2 µM;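 also: cells exposed to compound for 16 hours before reading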
Summary of the method: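 Luminescent Caspase-Glo 3/7 readout after 16 hr compound exposure of human hepatocellular carcinoma HepG2 cells at 37 °C; qHTS concentration-response, normalized DMSO = 0%, 100 uM tamoxifen = 100%; AC50 by standard Hill equation.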

[13] = Cellular Toxicity (caspase-3) Jurkat (AID 655); settings: Jurkat caspase-3 activation, luminescence, DMSO = 0%, tamoxifen = 100%; series mostly up to 92.2 µM;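 also: cells exposed to compound for 16 h at 37 °C before reading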
Summary of the method: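 5000 Jurkat cells/well; compound 16 hr, 37 °C; Caspase-Glo 3/7 added, 20 min RT; luminescence read. Norm: DMSO = 0%, tamoxifen 100 uM = 100%. AC50, Hill model.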

[14] = Cellular Toxicity (caspase-3) HUV-EC-C (AID 656); settings: HUV-EC-C cells, caspase-3 activation (apoptosis), vehicle = 0, 100 µM tamoxifen = 100%; series mostly up to 92.2 µM
Summary of the method: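 qHTS; HUV-EC-C, 1000 cells/well; 5 hr settle, 16 hr cmpd, 37°C; Caspase-Glo 3/7, 20 min RT; luminescence. Norm: DMSO = 0%, tamoxifen 100 uM = 100%. Hill-fit AC50.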

[15] = Cellular Toxicity (caspase-3) SHSY5Y (AID 657); settings: SH-SY5Y caspase-3 activation, DMSO zero, 10 µM staurosporine = 100%; series mostly up to 91.7 µM;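 also: cells exposed to compound for 16 hours at 37 °C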
Summary of the method: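 qHTS, SH-SY5Y, 1500 cells/well, 5 h pre-incubation 37 °C; compound 16 h 37 °C; Caspase-Glo 3/7 1 h RT; luminescence. Norm.: DMSO = 0, 10 uM staurosporine = 100%. Hill fit → AC50.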

[16] = Cellular Toxicity (caspase-3) BJ (AID 658); settings: BJ fibroblasts, luminescence, normalized: DMSO 0%, staurosporine 100%; series mostly up to 91.7 µM;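 also: cells exposed to compound for 16 hours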
Summary of the method: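 Caspase-Glo 3/7 luminescence, read 1 hr after reagent at room temperature, in normal BJ fibroblasts exposed 16 hours at 37 °C. AC50 values from Hill-equation concentration-response, scaled between DMSO basal and 10 uM staurosporine as 100%.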

[17] = Cellular Toxicity (caspase-3) MRC-5 (AID 659); settings: MRC-5 cells, luminescence, normalized: DMSO 0%, 10 µM staurosporine 100%; series mostly up to 91.7 µM
Summary of the method: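 Luminescent Caspase-Glo 3/7 read-out (1 h, room temperature) after a 16 h, 37 °C compound exposure of MRC-5 lung fibroblasts at 1500 cells/well. Concentration-response AC50 from Hill equation; 0% DMSO, 100% 10 uM staurosporine.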

[18] = Cellular Toxicity (caspase-3) Mesangial (AID 660); settings: mesangial cells, normalized: DMSO 0%, 100 µM tamoxifen 100%; series mostly up to 91.7 µM;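 also: combined caspase 3 and 7 activity read by Caspase-Glo luminescence; cells exposed to compound for 16 h before the caspase read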
Summary of the method: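 Luminescent Caspase-Glo 3/7 readout (aminoluciferin substrate cleavage, 20 min RT) after 16 h compound exposure at 37 °C of normal human mesangial cells. Signal increase normalized between DMSO basal and 100 uM tamoxifen; Hill-equation AC50.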

[19] = Cellular Toxicity (caspase-3) SK-N-SH (AID 661); settings: SK-N-SH caspase-3 activation, qHTS, DMSO as zero, staurosporine as full; series mostly up to 91.7 µM;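 also: cells exposed to compound for 16 hours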
Summary of the method: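 Luminescent Caspase-Glo 3/7 read-out after 16 hr compound exposure of SK-N-SH neuroblastoma cells at 37 °C. Signal increase normalized to DMSO (basal) and 10 uM staurosporine (100%); AC50 from Hill equation fits of qHTS concentration-response data.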

[20] = Cellular Toxicity (caspase-3) H-4-II-E (AID 663); settings: H-4-II-E rat hepatoma, scaled: DMSO 0%, 100 µM tamoxifen 100%; series mostly up to 92.2 µM;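 also: cells exposed to compound for 16 hr before readout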
Summary of the method: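 Caspase 3/7 activation measured by luminescent aminoluciferin substrate cleavage after 16 hr compound treatment of H-4-II-E cells in complete medium. Increase normalized between DMSO (basal) and 100 uM tamoxifen (100%); Hill-equation AC50 from concentration-response.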

Measured: Potency

C[C@]1(C2CCCC2)Cc2cc(OCC(=O)O)c(Cl)c(Cl)c2C1=O
inactive: [1] > 46 µM | [2] > 46 µM | [3] | [4]

COc1ccc(CCC(=O)c2c(O)cc(O[C@@H]3O[C@H](CO)[C@@H](O)[C@H](O)[C@H]3O[C@@H]3O[C@@H](C)[C@H](O)[C@@H](O)[C@H]3O)cc2O)cc1O
not listed: [1] | [2] | [4]
inactive: all other assays above

C=C1C[C@]23C[C@@]1(O)CC[C@H]2[C@@]12C=C[C@H](O)[C@@](C)(C(=O)O1)[C@H]2[C@@H]3C(=O)O
not listed: [1] | [2] | [4]
inactive: all other assays above

CC(C)C[C@H](NC(=O)[C@@H]1O[C@H]1C(=O)O)C(=O)NCCCCN=C(N)N
inactive: [1] > 46 µM and > 20.6 µM | [2] > 46 µM | [3] | [4]

CCc1cccc2c3c([nH]c12)[C@@](CC)(CC(=O)O)OCC3
inactive: [3] | [4]
